TRb SRC2 PPI: qHTS for Inhibitors of the Interaction of Thyroid Hormone Receptor and Steroid Receptor Coregulator 2; actives 0.065% (n = 280,000); AID 1469, 2008; TRbeta-SRC2 peptide binding, fluorescence polarization; receptor liganded with 1 µM T3; Thyroid hormone receptor beta (Homo sapiens), P10828; Potency, µM (titrated, usually from 106 µM), without a hit: at the highest dose activity change, negative = inhibition, usual class: inhibitors;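 note: potency is the fitted concentration of half-maximal effect; plate controls were bound peptide for no effect and peptide without receptor for full effect; nearly all actives have a fitted effect of over 50% in size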
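Quantitative HTS by FP: 0.6 uM TRb LBD, 20 nM labeled SRC2 20-mer, 1 uM T3, 5% DMSO; 5 hr ambient incubation; % activity per concentration and potencies from concentration series.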
ERG-DNA inh: qHTS for Small Molecule Inhibitors of the ERG Ets/DNA interaction; AID 624246, 2012; Potency, µM (doses to about 76.9 µM), for inactives: at the highest dose FP activity, negative = inhibition, hits mostly inhibitors; actives 0.028% (n = 370,000); Transcriptional regulator ERG (Homo sapiens), P11308; fluorescence polarization, His-ERG Ets domain / labelled DNA; active = well fitted inhibition curve with a large enough effect in the polarisation, with a control signal flat; inconclusive = small, poorly fitted or top-dose-only effect, or effect the other way, or a change in a side signal; inactive = no such curve, though single readings can be large or run the other way; the % refers to the polarisation;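 note: polarization taken with two DNA probes labelled with fluorescein and Texas red; potency is the fitted concentration of half-maximal effect; % of control where 0% means no effect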
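His-tagged ERG Ets domain (1 uM in the protein solution; 300mM KCl, 50mM Tris-HCl, 1mM EDTA, 1mM DTT, pH 7.5) received compound, then a probe mix of 5 nM fluorescein-DNA and 100nM Texas-615-DNA. Fluorescence polarization was read for both dyes.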
TexasRed fluor: Total Fluorescence Counterscreen for Inhibitors of the Interaction of Thyroid Hormone Receptor and Steroid Receptor Coregulator 2 | TRb/SRC2 Texas Red total fluorescence interference | Potency, µM (titrated, usually from 106 µM), for inactives: top-dose fluorescence change, negative = quenching | actives 0.29% (n = 280,000) | AID 1479, 2009; active = well fitted curve in either direction with a large enough effect; inconclusive = small, poorly fitted or top-dose-only effect; note: potency is the fitted concentration of half-maximal effect; % is set by controls: 0 for no effect and ±100 for the full control effect
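Human TRb ligand-binding domain at 0.6 uM with 20 nM Texas Red SRC2 peptide in Tris buffer containing 1 uM T3 and 5% DMSO, incubated with compound 5 h at ambient temperature. Total fluorescence (555/632 nm) calculated as parallel + 2 × perpendicular.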
RGS12 GoLoco inh: qHTS Assay for Inhibitors of RGS12 GoLoco Motif Activity (Red Fluorophore); actives 0.44% (n = 230,000); Guanine nucleotide-binding protein G(i) subunit alpha-1 (Homo sapiens), P63096; Potency, µM (top dose mostly 61.6 µM), for the others: top-dose activity, negative = inhibition, most hits filed as inhibitors; Gai1:RGS12 GoLoco peptide FP, rhodamine, 10 min; AID 880, 2007; active = well fitted inhibition curve with a large enough effect, not every such curve was filed as active; inactive = no such curve, though single readings can be large or run the other way; note: potency is the fitted concentration of half-maximal effect; % is set by controls: 0 for no effect and ±100 for the full control effect; nearly all actives have a fitted effect of over 30% in size
CBFb-RUNX1 inh: qHTS Assay for Compounds Blocking the Interaction Between CBF-beta and RUNX1 for the Treatment of Acute Myeloid Leukemia | Runt-related transcription factor 1 (Homo sapiens) + Core-binding factor subunit beta … | AlphaScreen CBFb-His/RUNX1-biotin binding, biochemical | Potency, µM (top dose mostly 59.8 µM), for the others: at the top dose activity, negative = inhibition, usual class: inhibitors | 230,000 tested, under 10 active; note: % of control where 0% means no effect
Target sequence (Q01196 whole entry, looked up): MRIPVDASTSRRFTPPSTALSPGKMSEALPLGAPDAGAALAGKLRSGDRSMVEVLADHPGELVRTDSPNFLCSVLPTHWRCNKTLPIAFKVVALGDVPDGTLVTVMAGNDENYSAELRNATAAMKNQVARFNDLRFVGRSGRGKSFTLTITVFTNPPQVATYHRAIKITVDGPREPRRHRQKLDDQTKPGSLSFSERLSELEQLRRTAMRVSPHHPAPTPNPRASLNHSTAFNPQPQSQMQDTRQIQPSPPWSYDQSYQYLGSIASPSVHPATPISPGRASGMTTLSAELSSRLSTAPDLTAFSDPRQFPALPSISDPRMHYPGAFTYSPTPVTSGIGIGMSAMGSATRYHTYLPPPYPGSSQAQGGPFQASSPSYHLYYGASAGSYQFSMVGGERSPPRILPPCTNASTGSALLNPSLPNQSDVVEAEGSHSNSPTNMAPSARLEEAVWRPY
Target sequence (Q13951 whole entry, looked up): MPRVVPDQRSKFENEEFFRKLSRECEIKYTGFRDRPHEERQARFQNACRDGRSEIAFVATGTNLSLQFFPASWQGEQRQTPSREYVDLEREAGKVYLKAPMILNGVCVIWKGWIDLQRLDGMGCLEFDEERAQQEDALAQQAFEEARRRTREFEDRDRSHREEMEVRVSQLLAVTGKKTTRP
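Inhibition was taken as any reduction in AlphaScreen signal from the CBF-beta–RUNX1 pair (His and biotin tags, 30 nM each), measured after compound (15 min) and bead (90 min) incubations at room temperature.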
Active calls of the source: *; i = inactive; ? = inconclusive; nt = no result given; ! = not active in a repeat; [ ] = another dose, or the depositor's remark. This is one part of a sample in which hits are shown more often than they occur. Unless noted, calls come from the whole dose curve; as a rule, active = well fitted curve in the direction sought with a large enough effect; inconclusive = small, poorly fitted or top-dose-only effect, or another doubt; inactive = no such curve, though single readings can be large; an effect the other way counts as inactive or inconclusive.

SMILES	TRb SRC2 PPI	ERG-DNA inh	TexasRed fluor	RGS12 GoLoco inh	CBFb-RUNX1 inh
O=C(O)c1ccc(N2C(=O)/C(=C/C=C/c3ccccc3)SC2=S)cc1	-6%	23%	3%	17%	0%
COC(=O)c1cc(NC(=O)c2nn(C)c3c2CSc2ccccc2-3)cc(C(=O)OC)c1	-1%	0%	-1%	nt	nt
COC(=O)C(C)Oc1ccc(Oc2ncc(C(F)(F)F)cc2Cl)cc1 (centres undefined)	2%[201 µM]	nt	0%[201 µM]	nt	nt
CCOc1ccc(-c2cc(-c3nc(-c4ccc(OC)c(OC)c4)no3)[nH]n2)cc1	3%	0%	-1%	nt	nt
CCCC1=NN2C(=N)/C(=C\c3ccc(SCc4ccco4)o3)C(=O)N=C2S1	?	?	50µM*[fluorescent]	326%	nt
CC1=C(C(=O)Nc2ccc(C)cc2Cl)C2(CCCCC2)OC1=O	-13%	4%	0.0056µM*[quencher]	nt	nt
COc1cc(/C=C2/S/C(=N/S(=O)(=O)Cc3ccccc3)NC2=O)c([N+](=O)[O-])cc1OC	-7%	-13%	3%	25µM*	3%
COc1cccc(CNC(=O)CCCC(=O)NC(C)CCc2ccccc2)c1 (centres undefined)	nt	3%	nt	nt	nt
Cc1ccc(NC(=O)C(=O)NCCc2csc3nc(-c4ccccc4C)nn23)cc1Cl	0%	-15%	-16%	nt	nt
CCOc1ccc2noc3c2c1C(=O)c1ccccc1-3	50µM*	4%	?	-15%	-21%
CCc1ccc(S(=O)(=O)/N=C2\C=CC(=O)c3ccccc32)cc1	-19%	nt	-3%	21%	?
Cc1ccc(NC(=O)CN2C(=O)N/C(=C/c3cccn3-c3ccc(C(=O)O)cc3)C2=O)cc1	5%	-6%	-13%	7%	nt
C[Si]1(C)O[Si](C)(C)O[Si](C)(C)O[Si](C)(C)O[Si](C)(C)O1	-3%[201 µM]	nt	-2%[201 µM]	nt	nt
CC1=NC(=O)C(N=Nc2ccccc2)N1c1ccccc1 (centres undefined)	-14%	0%	3%	6%	nt
CCC1CN(C(=O)N2CCC(C(=O)N3CCN(c4ccccc4F)CC3)CC2)c2ccccc2O1 (centres undefined)	-3%	-11%	0.014µM*[quencher]	nt	nt
COc1ccc(-c2noc(N3CCC(C(=O)N4CCN(c5ccccc5F)CC4)CC3)n2)cc1	?	1%	56µM*[quencher]	nt	nt
CCC1OC23CCCCC2C(C#N)(C(=N)O3)C1(C#N)C#N (centres undefined)	-2%	-7%	2%	35µM*	-3%
Cc1ccc(C)c(NC(=O)C(=O)NCCc2csc3nc(-c4ccccc4C)nn23)c1	-15%	-1%	22µM*[quencher]	nt	nt
Cc1ccccc1/C=C/c1cc[n+](C)cc1	-7%	-4%	0%	22µM*	-17%
Cc1ccccc1-c1cc(NCc2ccccc2)ncn1	nt	nt	nt	5%	nt
O=C(Nc1ccc(Br)cn1)c1cccc2c1-c1ccccc1C2=O	2%	9%	-1%	3%	-4%
Cc1nc2cc(-c3ccsc3-n3c(C)ccc3C)[nH]n2c(=O)c1Cl	19%	15%	45µM*[quencher]	16%	?
Cc1cc2cc(CNC(=O)c3cccs3)ccc2n1C	4%	18µM*	-2%	1%	?
O=C(Nc1nnc(S(=O)(=O)N2CCCC2)s1)c1ccccc1Br	-13%	7%	0.05µM*[quencher]	nt	nt
c1ccc2[nH]c(-c3ccnc4ccccc34)nc2c1	-3%	3%	-4%	25µM*!	3%
SMILES	TRb SRC2 PPI	ERG-DNA inh	TexasRed fluor	RGS12 GoLoco inh	CBFb-RUNX1 inh
COc1ccc(CNc2nc(-c3ccc(N(C)C)cc3)nc3ccccc23)c(OC)c1	nt	nt	nt	8.9µM*	nt
COc1ccc2c(c1)CCc1c(C(=O)Nc3c(C)nn(Cc4c(Cl)cccc4Cl)c3C)noc1-2	-8%	4%	0.079µM*[quencher]	nt	nt
Cc1ccccc1Nc1oc(-c2ccccc2)nc1CCc1ccccc1	6%	nt	-1%	1%	-3%
O=C(CCNC(=O)c1ccccc1)Nc1cccnc1	-2%	-1%	-7%	-1%	2%
COc1ccc2c(c1)Cc1sc(NC(=O)c3ccccc3)nc1-2	3%	7%	-1%	4%	3%
O=C1c2ccccc2-c2onc3ccc(NCc4ccco4)c1c23	35µM*	?	45µM*[fluorescent]	11µM*	?
CCOC(=O)c1cc(CC)sc1NC(=O)COc1ccccc1C	?	5%	1.6µM*[quencher]	nt	nt
O=C(NCc1cccs1)C1CCN(C(=O)N2CCOc3ccccc32)CC1	-10%	1%	0.56µM*[quencher]	nt	nt
